High-throughput results deposited in PubChem BioAssay by National Center for Advancing Translational Sciences (NCATS).
In the library only some 19% were active in any assay of this set; here they are far more common.
IL-1B inflam inh – inflammasome signaling inhibition, IL-1 beta readout; THP-1 LPS/ATP IL-1B secretion, AlphaLISA, 16 h; hits give low values; activity change, % at 57.5 µM; actives 4.7% (n = 360,000); AID 743279; in the data active means activity change below about -50%; inconclusive means mostly about -30% to -49%
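THP-1 cells pretreated 1 hr with compounds (up to 57.5 uM final), then stimulated with LPS (250 ng/mL final) plus ATP (1.25 mM final); secreted IL-1B measured by AlphaLISA after 16 hr, decreased signal indicating inhibition.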
HT1080 IDH1KD tx – kills HT-1080 cells with IDH1 knockdown. HT-1080 IDH1 knockdown viability, ATP luminescence, 48 h. actives 2% (n = 360,000). Potency, µM (doses to about 46.1 µM), inactives show at the top dose activity, negative = toxicity, actives largely listed as cytotoxic;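 further: potency means the concentration at half of the fitted maximal effect; 0% = DMSO wells and -100% = cell-free medium wells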
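Viability of IDH1-knockdown HT-1080 fibrosarcoma cells was assessed by CellTiter-Glo after 48 h at 37 °C with titrated compound; concentration-effect curves were classified by fit quality and response size.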
HT1080-NT tox – kills 2HG-producing HT-1080-NT fibrosarcoma cells | HT-1080-NT fibrosarcoma viability, CellTiter-Glo ATP luminescence, 48 h | Potency, µM (highest dose often 46.1 µM), without a hit: at the top dose activity, negative = less viability, actives largely listed as cytotoxic | actives 1.6% (n = 360,000);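 further: NT is the 2HG producing partner of a matched IDH1 knockdown line; potency means the concentration at half of the fitted maximal effect; 0% = DMSO-treated cells and -100% = media-only wells without cells; nearly all actives have a fitted effect of over 55% in size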
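Compounds were tested in concentration-response format on HT-1080-NT cells for 48 hours at 37 degrees C. Cell viability came from CellTiter-Glo luminescence; curves were classified by r2, response magnitude and activity.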
TDP1 cell noCPT – qHTS for Inhibitors of human tyrosyl-DNA phosphodiesterase 1 (TDP1): qHTS in cells in absence of CPT; actives 15% (n = 420,000); Potency, µM (doses to about 46.2 µM), without a hit: at the top dose activity change, negative = growth inhibition, hits mostly inhibitors; DT40 Tdp1-/- hTDP1 cells, no CPT, ATP luminescence, 48 h; further: potency means the concentration at half of the fitted maximal effect; nearly all actives have a fitted effect of over 55% in size
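Compound effects on proliferation are scored in DT40 Tdp1-/-;hTDP1 cells in the absence of CPT. ATP levels (CellTiter-Glo luminescence) are recorded after a ≥48 hr, 37 °C incubation.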
TDP1 cell CPT – growth inhibition of DT40 Tdp1-/-;hTDP1 cells with camptothecin (screen for TDP1 inhibitors) | chicken DT40 Tdp1-/-;hTDP1 cells + 20 nM CPT, ATP luminescence, 48 h | Potency, µM (highest dose often 46.2 µM), inactives show at the highest dose activity change, negative = growth inhibition, actives largely listed as inhibitors | actives 12% (n = 420,000); further: potency means the concentration at half of the fitted maximal effect; nearly all actives have a fitted effect of over 55% in size
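Chicken DT40 Tdp1-/- cells stably complemented with human TDP1 were seeded at 400 cells/well in medium containing 20 nM camptothecin, exposed to pin-transferred compounds, and grown at 37 °C for at least 48 hr. Viability was read as ATP luminescence.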
Starred values were filed as active, the others as inactive; ? = inconclusive; . = no result shown. Unless noted, the call rests on the fitted dose curve; in most records, active means well fitted curve in the direction sought with a large enough effect; inconclusive means small, poorly fitted or top-dose-only effect, or another doubt; inactive means no such curve, though single readings can be large; an effect the other way counts as inactive or inconclusive. Unless noted, on the % scale 0 is the no-effect control and ±100 the full control effect.

SMILES	IL-1B inflam inh	HT1080 IDH1KD tx	HT1080-NT tox	TDP1 cell noCPT	TDP1 cell CPT
CCCC(=O)Nc1ccc(Cl)c(NC(=O)c2cccc(OC)c2)c1	0.0	-10.5%	-3.1%	?	?
Cc1cccc(OCCCC(=O)NCc2ccco2)c1	-0.1	-1.7%	4.0%	-4.9%	-27.9%
COc1ccccc1NC(=S)NC(NC(C)=O)C(Cl)(Cl)Cl (centres undefined)	-4.1	7.2%	-1.6%	12.4%	-18.5%
CCOC(=O)[C@]12CCC=C1N(Cc1ccccc1)C(=O)[C@H](CC(=O)NCC13CC4CC(CC(C4)C1)C3)C2	-7.2	?	?	?	?
Brc1ccc(-c2csc3ncnc(-n4nnc5ccccc54)c23)cc1	?	-24.1%	0.8%	?	?
COc1cccc(/C=N/Nc2nccnc2Cl)c1O	110.6	?	?	4.61µM*	3.26µM*
Cc1noc(Cn2c(=O)c3ccccc3n(CC(=O)Nc3cc(Cl)ccc3C)c2=O)n1	.	.	.	-10.3%	-15.4%
COc1ccccc1CNC(=O)c1ccc2nc(-c3ccccc3)c(-c3ccccc3)nc2c1	.	.	.	18.4µM*	?
CC(NC(=O)CCc1nnc(-c2ccc(-c3ccccc3)cc2)o1)c1nc2ccccc2[nH]1 (centres undefined)	?	-21.1%	-20.5%	16.4µM*	18.4µM*
O=C1Nc2ccccc2N=C(c2ccc3c(c2)OCO3)C1N(C(=O)c1ccnc2ccccc12)c1ccccc1 (centres undefined)	?	?	?	18.4µM*	20.6µM*
Cc1nc(N2CCN(C(=O)c3ccco3)CC2)nc2c1C(=O)CCC2	49.3	13.5%	16.4%	6.7%	?
CCc1ccc2oc(C(=O)NCC(c3ccc(Cl)cc3)N3CCOCC3)c(C)c2c1 (centres undefined)	.	.	.	8.2µM*	8.2µM*
O=C(N=Nc1c(O)n(Cc2ccccc2)c2ccccc12)c1ccc(O)cc1	?	20.8%	3.6%	23.1µM*	?
Cc1nc2ccccc2c2oc(C(=O)N3CCc4ccccc4C3)cc12	-1.1	-0.2%	1.3%	16.4µM*	23.1µM*
CC(C)(C)c1csc(NC(=O)CCc2ccccc2)n1	-53.6*	-3.2%	-20.4%	?	?
O=C(N/N=C/c1cccnc1)c1cc(-c2ccc(Cl)cc2)nc2ccccc12	-11.0	-7.5%	2.5%	8.2µM*	?
CCC(C)(C)NC(=O)CN(CC1CCCO1)C(=O)CCC(=O)Nc1nccs1 (centres undefined)	12.6	1.8%	-0.2%	?	-5.1%
O=C(CSc1nnc(SCC(=O)c2ccco2)s1)c1ccco1	15.0	8.5%	4.9%	10.3µM*	23.1µM*
O=C(Nc1ccc(Cl)cc1)Nc1ccc2c(c1)N1CCN=C1S2	-65.6*	32.6µM*	20.6µM*	20.6µM*	23.1µM*
CCC(=O)c1ccc(OCC(=O)Nc2ccc3c(c2)OCCO3)cc1	-6.5	-3.0%	-4.7%	11.6µM*	-19.0%
O=C(c1cc(C2CC2)nn1-c1ccccc1)N1CCN(c2ccccn2)CC1	-62.6*	-0.6%	4.0%	?	?
CC(C)(C)C(=O)N1CCN(S(=O)(=O)c2ccc3c(c2)OCCCO3)CC1	5.0	-12.1%	-19.0%	18.4µM*	?
O=C(c1ccc(-n2cncn2)c([N+](=O)[O-])c1)N1CCN(S(=O)(=O)c2cccc(F)c2)CC1	-2.6	2.4%	-0.5%	?	?
CC(C)CN(C(=O)CCCOc1ccc(Cl)cc1Cl)c1c(N)n(Cc2ccccc2)c(=O)[nH]c1=O	-24.4	?	-18.1%	25.9µM*	?
CCOc1ccc(S(=O)(=O)c2c(C(=O)c3ccc(C)cc3)cnc3cc4c(cc23)OCCO4)cc1	?	10.1%	-1.5%	-26.4%	-27.8%
SMILES	IL-1B inflam inh	HT1080 IDH1KD tx	HT1080-NT tox	TDP1 cell noCPT	TDP1 cell CPT
COC(=O)C[C@H]1CC[C@@H](NC(=O)Nc2c(C)noc2C)[C@@H](CO)O1	-9.6	17.4%	12.2%	2.0%	10.7%
Cc1[nH]n(-c2ccccc2)c(=O)c1C(C[N+](=O)[O-])c1ccc(Cl)cc1 (centres undefined)	-13.7	-21.9%	?	4.11µM*	3.26µM*
CCOC(=O)c1sc(NC(=O)c2cccc(S(=O)(=O)N(CC)CC)c2)cc1C	21.1	?	?	4.61µM*	2.59µM*
NC1=NC(=O)C(c2ccccc2)(c2ccccc2)S1	21.4	15.5%	0.6%	?	-2.8%
O=c1c2ccccc2nc(SCc2ccc([N+](=O)[O-])cc2)n1CCCO	-12.8	?	?	6.51µM*	10.3µM*
O=C1NC[C@H](Cc2ccccc2)N(CC2CCN(CCC3CCCC3)CC2)C1=O	9.6	-2.0%	-2.6%	-1.9%	-7.9%
O=C(NCC1COc2ccccc2O1)C1CCN(S(=O)(=O)c2ccc(Cl)cc2)CC1 (centres undefined)	-7.4	-0.3%	0.7%	?	?
CCc1ccccc1NC(=O)CNC(=O)c1cc(C2CC2)nn1-c1ccccc1	-25.0	0.6%	1.7%	-18.0%	?
c1cc2c(cc1C1CCCCC1)c1c3n2CCN[C@H]3CCC1	.	.	.	10.6µM*	10.6µM*
CC(C)c1ccc(O)c(NC(=S)NC(=O)c2ccc3c(c2)OCO3)c1	0.0	14.6µM*	?	14.6µM*	13µM*
O=C(N/N=C/C=C/c1ccccc1[N+](=O)[O-])c1cccs1	3.6	19.0%	12.8%	8.2µM*	?
COc1cc(CCC(=O)Nc2cccc(C(F)(F)F)c2)cc(OC)c1OC	0.8	8.6%	11.9%	13µM*	?
CC(C)(C)NC(=O)CCN(/N=C/c1ccccc1O)C1=NS(=O)(=O)c2ccccc21	32.1	10.2%	8.1%	14.6µM*	20.6µM*
CCc1nc(N2CCN(C(=O)c3ccco3)CC2)c2oc3ccccc3c2n1	-26.5	?	?	20.6µM*	20.6µM*
CC(C)CCN(C(=O)c1ccccn1)c1c(N)n(Cc2ccccc2)c(=O)[nH]c1=O	18.6	13.4%	9.0%	-15.4%	-11.5%
Cc1cccc(C)c1-n1nnnc1C1(C)CCC(=O)N1Cc1cccc(C(F)(F)F)c1 (centres undefined)	29.9	7.5%	-2.7%	23.1µM*	23.1µM*
CCc1nn(CC(=O)N(CC)Cc2ccccc2)c(=O)c2cc3occc3n12	.	.	.	16.4µM*	23.1µM*
COc1ccc(/C=N/NC(=O)c2ccncc2)cc1CN1CCOCC1	.	18.1%	17.7%	-9.2%	-3.7%
CC(=O)c1ccc(NC(=O)c2ccc3c(c2)nnn3C2CCCC2)cc1	.	.	.	-3.4%	0.3%
